From PubChem
KDM5B inh: blocks human KDM5B histone demethylase activity; Q9UGL1; KDM5B demethylase, FDH-coupled NADH fluorescence (FDH is formaldehyde dehydrogenase); Potency, µM (top dose mostly 57.7 µM), hits mostly inhibitors; 2.6% of 220,000 active; active = well fitted inhibition curve with a large enough effect; also: nearly all actives have a fitted effect of over 70% in size
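Compound dilutions met 200 nM (final) KDM5BΔAP for 10 min at room temperature before substrate addition. The substrate mix held 12.5 µM H3K4me3 with cofactors 25 µM α-ketoglutarate and 50 µM Fe²⁺. NADH signal gain over 30 min defined activity.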
Numbers stand for hits; . = inactive. The full list was thinned out, with hits kept by preference.

SMILES	KDM5B inh
CC(=O)Nc1ccc(-c2csc(NC3CCCCC3)n2)c(F)c1	.
CNC(=O)[C@@H]1CN(C(=O)Cn2cc(C)cn2)C[C@H]1COC	.
CCC(CC)C(=O)Nc1ccccc1SCc1cc(=O)n2ccsc2n1	.
Cc1noc(C)c1-c1cc(-c2ccc(N3CCOCC3)nc2)cn2cncc12	32µM
O=C(Nc1cccc(-c2cccc(F)c2)c1)C1CCN(CC2CCOC2)CC1 (stereo not given)	.
O=C(CSc1nc(C2CC2)n(-c2ccccc2)n1)Nc1ccccc1	.
Cc1cc(C(=O)N2CCCC(c3nc(C4CCOCC4)no3)C2)nn1C (stereo not given)	.
Cc1ccc(C(=O)NCC(=O)N2CCN(c3ccccn3)CC2)cc1	28µM
CCCNC(=O)N1CCCC1c1nc(CCOCC2CC2)no1 (stereo not given)	.
O=C(Cn1cnc2ccccc2c1=O)N1CCN(c2ccc(Cl)cc2)CC1	.
CN(C)c1ccc2nnc(-c3cc(C(=O)NCc4ccccc4)ccn3)n2n1	.
Cn1ccnc1C(NC(=O)COc1ccccc1F)c1ccccc1 (stereo not given)	.
COC(=O)CC(NC(=O)N1CCc2c(nc(-c3ccccc3)[nH]c2=O)C1)c1ccccc1 (stereo not given)	.
Cn1ccc2c(C(=O)NCCc3cnc[nH]3)nc(-c3ccccc3)cc21	.
CCCc1nc(C(=O)NC(c2ccc(OC)nc2)C2CC(O)C2)cs1 (stereo not given)	.
COc1cccc(Cn2c(=O)n(CC3CCC(C(=O)N4CCCC4)CC3)c(=O)c3sccc32)c1 (stereo not given)	.
O=C(NC1CC1)C1(c2ccc(Cl)cc2)CCOCC1	.
Cn1ccc2c(-c3cc(NCCO)nc(N)n3)ccnc21	28.2µM
CCOc1ccc(-c2cc3c(=O)n(CCNC(=O)c4cccc(Cl)c4)ccn3n2)cc1	.
Cc1ccc(NC(=O)c2nnc(SCC(=O)NCCC(C)C)s2)cc1	.
COc1ccc(C2C(C#N)=C(N)OC(C(C)(C)C)=C2C#N)c(OC)c1OC (stereo not given)	.
C#CCNC(=O)c1nc(-c2ccccc2OC)c2cnccn12	89µM
Cc1nc2ccccc2nc1SCC(=O)NC1CCCCC1	.
CC(C)NC(=O)NC[C@H]1O[C@@H]2C[C@@H](CC(=O)NCc3cnn(C)c3)O[C@@H]2[C@@H]1O	.
CCOc1ccc(CCNC(=O)CCc2c(C)nn(C)c2C)cc1OCC	.
SMILES	KDM5B inh
N#Cc1ccc(C(=O)N2CCC3(CC2)CN(Cc2ccccc2)CC3CO)cc1 (stereo not given)	.
COc1ccc(Cl)cc1C(C(=O)O)N1CCCN(c2ncccn2)CC1 (stereo not given)	28µM
Cc1cccc(CNC(=O)c2cc3c(N4CCCC4)nc(C)cn3n2)c1	.
Clc1ccc(Oc2cccc(CN3CCN(C4CCNC4)CC3)c2)cc1 (stereo not given)	15.8µM
O=C(CCC1CCCN(S(=O)(=O)c2cccc(F)c2)C1)N1CCc2ccccc2C1 (stereo not given)	.
Cc1csc(NC(=O)c2nc3c(o2)CCN(Cc2ccc4[nH]ccc4c2)CC3)n1	.
CCOC(=O)C(O)(c1ccc(N(C)C(C)=O)cc1)C(F)(F)F (stereo not given)	.
CC(=O)NC1CCN(c2nc3ncccc3o2)CC1	28µM
CCCc1cc(=O)oc2c(C)c(OCC(=O)c3ccc(OC)cc3)ccc12	.
CCc1ccc(N2CC(c3noc(-c4cc(OC)c(OC)c(OC)c4)n3)CC2=O)cc1 (stereo not given)	32µM
Cc1nc2cc(NC(=O)C3CC(=O)N(C4CC4)C3)ccc2o1 (stereo not given)	.
COCCN1C(=O)c2cccn2CC1CNC(=O)c1ccsc1 (stereo not given)	.
O=C(NC1CC1)C1CCN(C(=O)c2ccc(Cl)cc2Cl)CC1	.
COc1ccc(CC(=O)N2CCC[C@H]2c2nc(-c3ccccc3Cl)no2)cc1	.
CCN(C(=O)CN1C(=O)NC2(CCS(=O)(=O)CC2)C1=O)c1ccccc1	.
N#CC1CCN(C(=O)C2CN(c3cccc(Cl)c3)C(=O)N2)CC1 (stereo not given)	.
O=C(CC1C(=O)NCCN1Cc1ccc(-c2ccccc2)cc1)NC(CO)CO (stereo not given)	20µM
O=C(NC1CCc2n[nH]c(=O)n2CC1)c1ccc(Br)o1 (stereo not given)	.
Cc1ccc(-c2ccc(C=O)o2)cc1C	.
CCC[C@@H]1CN(C(=O)c2ccc(-c3ccc(C)o3)cc2)C[C@H]1NC(C)=O	28µM
COc1ccc(C2=NC(C(F)(F)F)(C(F)(F)F)N=C(N(C)C)O2)cc1	.
COc1ccc(CN2CCC(O)(c3csc(CN4CC[C@@H](O)C4)n3)CC2)cc1	.
CC(C)(C)c1ccc2c(c1)OCCOCCOc1cc(C(C)(C)C)ccc1OCCOCCO2	.
O=[S+]1([O-])NCC2(CCCN(Cc3cccc4ccccc34)C2)Nc2ccccc21 (stereo not given)	.
CCC(O)c1cc2n(n1)CCN(C(=O)CCn1cnc3ccccc3c1=O)C2 (stereo not given)	.
SMILES	KDM5B inh
CCn1nc(C(=O)Nc2ccc(S(=O)(=O)N(C)C)cc2)c2ccccc2c1=O	.
CC(=O)c1cccc(Nc2c3c(nc4nc(-c5cccs5)nn24)CCCC3)c1	.
C[C@@H]1C(=O)O[C@H]2[C@H]1CC[C@@]1(C)Cc3sc(Nc4ccc(C(=O)O)cc4)nc3[C@@H](C)[C@H]21	35µM
COCCN1CCCC2(CCN(C(=O)c3oc4cc(C)ccc4c3C)C2)C1=O (stereo not given)	.
CN(C)C[C@@H]1CN(Cc2ccccn2)C[C@H]1NC(=O)c1c[nH]c2ccccc12	.
COC(=O)[C@@H]1Cc2c([nH]c3ccccc23)[C@H]2C[C@@H](NCCCn3ccnc3)C[C@@H](c3ccc(Cl)c(F)c3)N21	.
CNc1nc2c(c(=O)[nH]c(=O)n2C)n1Cc1cccc(Br)c1	.
Cc1oc(-c2ccccc2)nc1CN1CCNC(=O)C1	.
Cc1nnc2ccc(N3CCC(C)CC3)nn12	.
CC(=O)NC1CC2(CCN(C(=O)CCC(=O)OC(C)(C)C)CC2)Oc2ccccc21 (stereo not given)	.
N#C/C(=C/c1ccc(I)o1)c1nc2ccccc2[nH]1	.
Cc1cccc(CNC(=O)c2ccco2)c1	.
COc1ccc(-c2nc(-c3ccccc3)nc3c2CN(C(=O)Cc2cccc(Cl)c2)CC3)cc1	.
Cc1ccc(C(C)NC(=O)Nc2ccc(Cl)cc2F)c(C)c1 (stereo not given)	.
O=C(NCc1ccc(-n2cccn2)cc1)c1cc(Br)ccc1Cl	.
Cc1ccc(C)c(Cn2c(C(C)NC(=O)c3ccco3)nc3ccccc32)c1 (stereo not given)	.
Cc1cc(C)cc(C(=O)N2CCC(Oc3ccc(C(=O)N(C)C)cn3)CC2)c1	.
CC(C)(C)C(=O)NC1CCN(c2nc3ncccc3o2)CC1	25µM
Cc1cc(=O)n2c3ccccc3nc2n1CC(=O)c1ccc(Br)cc1	.
CCOc1ccc(-c2cc3c(=O)n(CCNC(=O)c4ccc(OC)c(F)c4)ccn3n2)cc1	.
COc1ccc(-c2cc3c(=O)n(CCNC(=O)c4ccc(OC)nc4)ccn3n2)cc1	11.2µM
COc1ccccc1CCNC(=O)C(=O)NCc1n[nH]c(=O)c2ccccc12	.
NS(=O)(=O)c1ccc(NNC(=O)c2ccc(NS(=O)(=O)c3cccs3)cc2)c([N+](=O)[O-])c1	.
O=C(CCC1CCCC1)NCc1nnc2cc(-c3nc(C4CC4)no3)ccn12	11µM
